Compound activity (PubChem)
C diff HTS – inhibitors of Clostridium difficile growth; actives 0.25% (n = 86,000); growth activity, negative = inhibition, % at 16 µg/mL (by protocol); Clostridium difficile clinical isolate growth, OD600, 24 h; hits give low values;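 active = mean growth activity at or below -80% and every replicate also at or below -80%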;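 also: 0% = DMSO wells and -100% = levofloxacin 16 µg/mL wells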
Pf Dd2 inh – P. falciparum Dd2 growth inhibition; actives 2.3% (n = 94,000); activity change, % at 10 µM; SYBR Green, 72 h; hits give low values; in the data active = activity change below about -80%
Active calls of the source: *; ? = inconclusive; · = not tested or not shown; ! = not active in a repeat. In the library only some 2.4% were active in any assay of this set; here they are far more common.

SMILES	C diff HTS	Pf Dd2 inh
C[C@@H]1CCCCO[C@@H](CN(C)Cc2ccc(C(=O)Nc3ccccc3N)cc2)[C@@H](C)CN([C@H](C)CO)C(=O)c2cc(NC(=O)CCC(F)(F)F)ccc2O1	1.1	-91.8*
O=C(C[C@H]1C[C@@H]2c3cc(NC(=O)C4CCOCC4)ccc3O[C@@H]2[C@H](CO)O1)NCc1ccc(Oc2ccccc2)cc1	·	12.5
COc1ccc2c3c([nH]c2c1)[C@H](CO)N(Cc1cccc(Cl)c1)CC31CN(C(C)=O)C1	3.9	-83.3*
O=C(C1CCOCC1)N1C[C@H]2[C@@H](c3ccccc31)[C@@H](CO)N2C(=O)Cc1ccccc1	-4.1	5.2
COC(=O)C[C@@H]1CC[C@H]2[C@H](COc3ccc(NS(C)(=O)=O)cc3C(=O)N2C)O1	-1.9	6.5
Cc1ccc(S(=O)(=O)Nc2ccc3c(c2)C(=O)N([C@@H](C)CO)C[C@@H](C)[C@H](CN(C)Cc2ccc4c(c2)OCO4)OCCCC[C@H](C)O3)cc1	-0.4	-67.0
CO[C@H]1CN(C)C(=O)c2ccc(NC(C)=O)cc2OC[C@H](C)N(CCc2ccccc2)C[C@@H]1C	-3.0	-15.9
Cc1noc(C)c1S(=O)(=O)N(C)C[C@H]1OCCCC[C@@H](C)Oc2ccc(NS(=O)(=O)c3ccc(Cl)cc3)cc2C(=O)N([C@@H](C)CO)C[C@@H]1C	-3.8	-76.8
O=C(Nc1cccc(F)c1)N[C@@H]1CC[C@H](CCNS(=O)(=O)c2cccc(Cl)c2)O[C@H]1CO	·	-88.4*
COc1ccc(C#Cc2ccc3c(c2)[C@H]2[C@H](CCN2C(=O)C2CCCC2)[C@@H](CO)N3)cc1	4.8	-95.0*
C/C=C/c1cnc2c(c1)C(=O)N([C@H](C)CO)C[C@H](C)[C@H](CN(C)C(=O)NC1CCCC1)O2	4.7	6.3
C[C@H]1CN([C@@H](C)CO)C(=O)c2cc(NS(C)(=O)=O)ccc2O[C@@H]1CN(C)S(=O)(=O)c1ccccc1	-3.6	5.4
O=C(C1CCC1)N1CC2(C1)[C@H](c1ccccc1)[C@H](CO)N2C(=O)c1cccnc1	-3.1	-7.5
OC[C@@H]1[C@H](c2ccc(-c3ccc(F)cc3)cc2)[C@@H](CNC2CCCC2)N1CCC(F)(F)F	44.5	-96.6*
C[C@@H]1CN([C@H](C)CO)C(=O)c2cc(NC(=O)C3CCCCC3)ccc2O[C@@H](C)CCCCO[C@H]1CN(C)Cc1ccc(Cl)c(Cl)c1	12.0	-90.3*
C[C@@H]1CCCCO[C@@H](CN(C)Cc2ccc(C(=O)Nc3ccccc3N)cc2)[C@@H](C)CN([C@H](C)CO)C(=O)c2cc(NC(=O)c3ccccc3)ccc2O1	-0.7	-83.7*
C[C@@H]1CN([C@@H](C)CO)C(=O)c2cc(NC(=O)NC3CCCCC3)ccc2O[C@H]1CN(C)C	2.7	-9.8
Cc1ccc(S(=O)(=O)NCC[C@@H]2CC[C@@H](NC(=O)CC3CC3)[C@@H](CO)O2)cc1	·	4.2
Cc1noc(C)c1S(=O)(=O)N(C)C[C@H]1OCCCC[C@@H](C)Oc2ccc(NC(=O)Nc3ccccc3)cc2C(=O)N([C@@H](C)CO)C[C@H]1C	-0.9	-64.9
COc1ccc2c3c([nH]c2c1)[C@@H](CO)N(C(=O)c1cccc(F)c1)CC31CCN(C(=O)c2ccccc2)CC1	3.7	-88.1*
N#Cc1cccc(-c2ccc3c(c2)[C@H]2[C@H](CCN2C(=O)c2ccncc2)[C@H](CO)N3)c1	-9.7	-80.2*
C[C@@H]1CN([C@H](C)CO)C(=O)c2cc(NC(=O)Nc3cccc4ccccc34)ccc2O[C@@H](C)CCCCO[C@@H]1CN(C)C(=O)c1ccccc1	1.1	-68.6
C[C@@H]1CN([C@@H](C)CO)S(=O)(=O)c2ccc(-c3cncnc3)cc2O[C@@H]1CN(C)C(=O)c1cccc(F)c1	·	22.4
O=C(c1ccc(F)cc1)N1CC[C@@H]2[C@H]1c1cc(C3=CCCCC3)ccc1N[C@@H]2CO	-16.9	-0.3
C[C@H]1CN([C@@H](C)CO)C(=O)c2cccc(NC(=O)c3ccc(-c4nccs4)cc3)c2O[C@H]1CN(C)Cc1ccc(C(=O)Nc2ccccc2N)cc1	-4.9	-90.9*
SMILES	C diff HTS	Pf Dd2 inh
C[C@@H]1CN([C@H](C)CO)C(=O)Cc2cc(NC(=O)Nc3ccc4c(c3)OCO4)ccc2O[C@H]1CN(C)C(=O)Nc1ccc(C(F)(F)F)cc1	2.2	-27.1
CC(C)NC(=O)N1[C@H](C#N)[C@H](c2ccc(C#CC3CCCCC3)cc2)[C@@H]1CO	-5.0	-81.4*
O=C(C1CCCC1)N1CC(=O)N2[C@H](CO)[C@@H](c3ccc(-c4cccnc4)cc3)[C@H]2C1	-5.4	-7.8
O=C(Nc1ccc(F)cc1)N1[C@@H]2CNC[C@H]1C2c1ccc(/C=C/c2ccccc2)cc1 (some centres not stated)	-101.1*!	-9.3
COc1ccc(S(=O)(=O)N(C)C[C@H]2OCCCC[C@H](C)Oc3ccc(NC(=O)Cc4ccccc4)cc3C(=O)N([C@@H](C)CO)C[C@H]2C)cc1	6.1	?
C[C@@H]1CCCCO[C@@H](CN(C)S(=O)(=O)c2ccccc2)[C@H](C)CN([C@@H](C)CO)C(=O)c2cc(NC(=O)Cc3ccccc3)ccc2O1	·	-41.3
C[C@@H]1CN([C@@H](C)CO)C(=O)c2cccc(NC(=O)Nc3ccccc3)c2O[C@@H]1CN(C)Cc1ccc(C(F)(F)F)cc1	-96.7*	-62.1
O=C(NCC(F)(F)F)[C@@H]1[C@@H](CO)[C@@H]2Cn3c(ccc(-c4ccncc4)c3=O)[C@@H]2N1Cc1ccncc1	0.2	·
Cc1noc(C)c1NC(=O)N(C)C[C@H]1Oc2c(NC(=O)Nc3ccc(F)cc3)cccc2C(=O)N([C@H](C)CO)C[C@@H]1C	-2.6	35.2
CCS(=O)(=O)N1CCC2(CC1)CN(C(=O)CN1CCOCC1)[C@@H](CO)c1c2c2ccc(OC)cc2n1C	-0.1	22.9
C[C@H](CO)N1C[C@H](C)[C@H](CN(C)C(=O)c2cccc(F)c2)Oc2ncc(-c3cccnc3)cc2C1=O	1.5	-14.0
C[C@H](CO)N1C[C@H](C)[C@@H](CN(C)CC2CCCCC2)OCCCC[C@H](C)Oc2ccc(NC(=O)Nc3cccc4ccccc34)cc2C1=O	7.4	-62.6
CN(C)CC(=O)N[C@@H]1CC[C@H](CCn2cc(C3CC3)nn2)O[C@H]1CO	-2.3	21.4
COc1ccc(S(=O)(=O)N2CC[C@@H]3[C@H]2c2cc(-c4ccc(C#N)cc4)ccc2N[C@@H]3CO)cc1	2.9	-90.9*
O=C(Nc1ccc(C(F)(F)F)cc1)N1C[C@@H]2N[C@H](C1)C2c1ccc(-c2cccnc2)cc1 (some centres not stated)	-102.0*!	-90.9*!
COc1ccc(CN2CC3(CCN(C(=O)c4ccccc4)CC3)c3c([nH]c4cc(OC)ccc34)[C@@H]2CO)cc1	0.6	-87.6*
CCC(=O)N1CC2(C1)CN(Cc1cccc(Cl)c1)[C@H](CO)c1[nH]c3cc(OC)ccc3c12	-1.7	-89.1*
